According to PubChem BioAssay AID1159580 (chemical genetic matrix, 2015):
The campaign covered roughly 5,500 compounds. About 2,000 (36%) were called active. Another 18% or so got no clear call; they are omitted. No stated cut-off is given here; in the data, active means normalized growth mostly below about 0.91 (no sharp cut-off); inconclusive means no clear call, values can overlap the other calls; inactive means mostly above about 0.92. This is one part of the list.

Experiment: chemical genetic growth profiling, strain panel (AID 1159580);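 further: tested at 20 µM; growth read once vehicle control cultures reached saturation at 30 °C; 1 = growth at the plate median or of vehicle wells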
Conditions: growth OD

Measured: normalized growth

O[N+]1=CC=CCC1=S.On1ccccc1=S.[Zn]
active: S. cerevisiae deletion strains, locus YJR043C, strain POL32, stronger effect = lower value 0.0664 | S. cerevisiae deletion strains, locus YJR066W, strain TOR1, stronger effect = lower value 0.00186 | S. cerevisiae deletion strains, locus YJR075W, strain HOC1, stronger effect = lower value 0.0642 | S. cerevisiae deletion strains, locus YKL009W, strain mrt4, stronger effect = lower value 0.071 | S. cerevisiae deletion strains, locus YKL068W, stronger effect = lower value 0.0609 | S. cerevisiae deletion strains, locus YKL085W, strain MDH1 (second series), stronger effect = lower value 0.0543 | S. cerevisiae deletion strains, locus YKL085W, strain MDH1, stronger effect = lower value 0.0543 | S. cerevisiae deletion strains, locus YKL160W, strain elf1, stronger effect = lower value 0.07 | S. cerevisiae deletion strains, locus YKR001C, strain vps1, stronger effect = lower value 0.063 | S. cerevisiae deletion strains, locus YKR026C, strain gcn3, stronger effect = lower value 0.0676 | S. cerevisiae deletion strains, locus YKR091W, strain srl3, stronger effect = lower value 0.0611 | S. cerevisiae deletion strains, locus YLL001W, strain dnm1, stronger effect = lower value 0.059 | S. cerevisiae deletion strains, locus YLL026W, stronger effect = lower value 0.0586 | S. cerevisiae deletion strains, locus YLL041C, strain sdh2, stronger effect = lower value 0.0589 | S. cerevisiae deletion strains, locus YLR027C, strain aat2, stronger effect = lower value 0.0567 | S. cerevisiae deletion strains, locus YLR039C, strain RIC1, stronger effect = lower value 0.101 | S. cerevisiae deletion strains, locus YLR058C, strain SHM2, stronger effect = lower value 0.0528 | S. cerevisiae deletion strains, locus YLR102C, strain apc9, stronger effect = lower value 0.0619 | S. cerevisiae deletion strains, locus YLR113W, strain HOG1, stronger effect = lower value 0.14 | S. cerevisiae deletion strains, locus YLR221C, strain rsa3, stronger effect = lower value 0.0633 | S. cerevisiae deletion strains, locus YLR258W, strain gsy2, stronger effect = lower value 0.0677 | S. cerevisiae deletion strains, locus YLR262C, strain YPT6 (second series), stronger effect = lower value 0.0872 | S. cerevisiae deletion strains, locus YLR262C, strain YPT6, stronger effect = lower value 0.116 | S. cerevisiae deletion strains, locus YLR268W, strain sec22, stronger effect = lower value 0.0675 | S. cerevisiae deletion strains, locus YLR320W, strain mms22, stronger effect = lower value 0.0954 | S. cerevisiae deletion strains, locus YLR330W, strain CHS5, stronger effect = lower value 0.0529 | S. cerevisiae deletion strains, locus YLR342W, strain FKS1 (second series), stronger effect = lower value 0.0696 | S. cerevisiae deletion strains, locus YLR342W, strain FKS1, stronger effect = lower value 0.0672 | S. cerevisiae deletion strains, locus YLR357W, strain rsc2, stronger effect = lower value 0.128 | S. cerevisiae deletion strains, locus YLR370C, strain arc18, stronger effect = lower value 0.0633 | S. cerevisiae deletion strains, locus YLR371W, strain rom2, stronger effect = lower value 0.0617 | S. cerevisiae deletion strains, locus YLR384C, strain iki3, stronger effect = lower value 0.0637 | S. cerevisiae deletion strains, locus YLR418C, strain cdc73, stronger effect = lower value 0.0957 | S. cerevisiae deletion strains, locus YML016C, strain PPZ1, stronger effect = lower value 0.0508 | S. cerevisiae deletion strains, locus YML032C, strain rad52, stronger effect = lower value 0.0712 | S. cerevisiae deletion strains, locus YML120C, strain ndi1, stronger effect = lower value 0.0615 | S. cerevisiae deletion strains, locus YML124C, strain tub3, stronger effect = lower value 0.061 | S. cerevisiae deletion strains, locus YMR058W, strain fet3, stronger effect = lower value 0.0596 | S. cerevisiae deletion strains, locus YMR078C, strain ctf18, stronger effect = lower value 0.0748 | S. cerevisiae deletion strains, locus YMR125W, strain sto1, stronger effect = lower value 0.0764 | S. cerevisiae deletion strains, locus YMR129W, stronger effect = lower value 0.059 | S. cerevisiae deletion strains, locus YMR205C, strain PFK2, stronger effect = lower value 0.0932 | S. cerevisiae deletion strains, locus YMR223W, strain ubp8, stronger effect = lower value 0.0633 | S. cerevisiae deletion strains, locus YMR231W, strain pep5, stronger effect = lower value 0.0701 | S. cerevisiae deletion strains, locus YMR263W, strain SAP30, stronger effect = lower value 0.0599 | S. cerevisiae deletion strains, locus YMR307W, strain GAS1, stronger effect = lower value 0.132 | S. cerevisiae deletion strains, locus YNL067W, strain RPL9B, stronger effect = lower value 0.0487 | S. cerevisiae deletion strains, locus YNL071W, strain lat1, stronger effect = lower value 0.0631 | S. cerevisiae deletion strains, locus YNL128W, strain TEP1, stronger effect = lower value 0.0641 | S. cerevisiae deletion strains, locus YNL183C, strain NPR1, stronger effect = lower value 0.00323 | S. cerevisiae deletion strains, locus YNL209W, strain ssb2, stronger effect = lower value 0.0623 | S. cerevisiae deletion strains, locus YNL233W, strain BNI4, stronger effect = lower value 0.0571 | S. cerevisiae deletion strains, locus YNL248C, strain rpa49, stronger effect = lower value 0.0755 | S. cerevisiae deletion strains, locus YNL250W, strain rad50, stronger effect = lower value 0.0654 | S. cerevisiae deletion strains, locus YNL271C, strain bni1, stronger effect = lower value 0.074 | S. cerevisiae deletion strains, locus YNL298W, strain CLA4, stronger effect = lower value 0.0625 | S. cerevisiae deletion strains, locus YNL307C, strain MCK1, stronger effect = lower value 0.0674 | S. cerevisiae deletion strains, locus YNL322C, strain KRE1 (second series), stronger effect = lower value 0.0696 | S. cerevisiae deletion strains, locus YNR049C, strain mso1, stronger effect = lower value 0.0598 | S. cerevisiae deletion strains, locus YNR052C, strain pop2, stronger effect = lower value 0.0619 | S. cerevisiae deletion strains, locus YOL147C, strain pex11, stronger effect = lower value 0.0583 | S. cerevisiae deletion strains, locus YOR001W, strain rrp6, stronger effect = lower value 0.0748 | S. cerevisiae deletion strains, locus YOR061W, strain CKA2, stronger effect = lower value 0.049 | S. cerevisiae deletion strains, locus YOR069W, strain VPS5, stronger effect = lower value 0.0493 | S. cerevisiae deletion strains, locus YOR070C, strain gyp1, stronger effect = lower value 0.064 | S. cerevisiae deletion strains, locus YOR080W, strain dia2, stronger effect = lower value 0.0707 | S. cerevisiae deletion strains, locus YOR083W, strain WHI5, stronger effect = lower value 0.0734 | S. cerevisiae deletion strains, locus YOR106W, strain vam3, stronger effect = lower value 0.0661 | S. cerevisiae deletion strains, locus YOR136W, strain idh2, stronger effect = lower value 0.0716 | S. cerevisiae deletion strains, locus YOR144C, strain elg1, stronger effect = lower value 0.0584 | S. cerevisiae deletion strains, locus YOR184W, strain ser1, stronger effect = lower value 0.0698 | S. cerevisiae deletion strains, locus YOR231W, strain MKK1, stronger effect = lower value 0.116 | S. cerevisiae deletion strains, locus YOR265W, strain rbl2, stronger effect = lower value 0.064 | S. cerevisiae deletion strains, locus YOR270C, strain vph1, stronger effect = lower value 0.0915 | S. cerevisiae deletion strains, locus YOR290C, strain snf2, stronger effect = lower value 0.0656 | S. cerevisiae deletion strains, locus YOR316C, strain cot1, stronger effect = lower value 0.0596 | S. cerevisiae deletion strains, locus YPL051W, strain arl3, stronger effect = lower value 0.0708 | S. cerevisiae deletion strains, locus YPL055C, strain LGE1, stronger effect = lower value 0.0796 | S. cerevisiae deletion strains, locus YPL078C, strain atp4, stronger effect = lower value 0.07 | S. cerevisiae deletion strains, locus YPL106C, strain sse1, stronger effect = lower value 0.109 | S. cerevisiae deletion strains, locus YPL240C, strain hsp82, stronger effect = lower value 0.0591 | S. cerevisiae deletion strains, locus YPL256C, strain CLN2, stronger effect = lower value 0.114 | S. cerevisiae deletion strains, locus YPR119W, strain clb2, stronger effect = lower value 0.0639 | S. cerevisiae deletion strains, locus YPR141C, strain kar3, stronger effect = lower value 0.0689 | S. cerevisiae deletion strains, locus YPR163C, strain tif3, stronger effect = lower value 0.0727 | S. cerevisiae deletion strains, locus YPR167C, strain met16, stronger effect = lower value 0.0637 | S. cerevisiae deletion strains, strain wtn01, stronger effect = lower value 0.0638 | S. cerevisiae strains, strain wild type, stronger effect = lower value 0.0514
